Laboratory results reported in the supplement of paper PMC6555819.

What was measured:
Experiment in all cases: PBM binding z-score (relative to random genomic background probes); higher = stronger binding; sequences stand for … in GC…GCGATTGACAGCGTAGAATGAAGG
[1] = system: RARb homodimer (NR concentration 270 nM)
Summary of the method: (§1)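 Binding z-scores take random background probes as their reference. They come from custom Agilent 4×180K protein-binding microarrays incubated 1 h with ligand-free nuclear receptor dimers, with antibodies against each partner (one per run) detecting binding. Scanned fluorescence was regression-normalized.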

[2] = system: RARg:RXRa (NR concentration 270 nM, RXRa partner concentration 90 nM)
Summary of the method: as §1

[3] = system: RARg homodimer (NR concentration 270 nM)
Summary of the method: as §1

[4] = system: RXRa DBDmut IVT, anti-RXR (DBD mutation: RXRa K156A/R161A, NR concentration 90 nM)
Summary of the method: as §1

[5] = system: RXRa homodimer (NR concentration 180 nM)
Summary of the method: as §1

[6] = system: THRa:RXRa (NR concentration 90 nM, RXRa partner concentration 90 nM)
Summary of the method: as §1

[7] = system: THRa homodimer (NR concentration 90 nM)
Summary of the method: as §1

[8] = system: VDR homodimer (NR concentration 270 nM)
Summary of the method: as §1

Sequence	PBM binding z-score [1]	PBM binding z-score [2]	PBM binding z-score [3]	PBM binding z-score [4]	PBM binding z-score [5]	PBM binding z-score [6]	PBM binding z-score [7]	PBM binding z-score [8]
CCTAGTTGGTCAGGAGATCACACACCGGATATGA	0.781	0.628	1.01	0.108	0.347	-0.184	0.385	0.435
ATACCAAGGTGATCGTGAGGTCGTTAATACTAAC	1.68	1.93	0.856	0.881	1.32	3.3	2.44	3.04
TCATATAGGTAATACAGGTGAAAGTTGGCATCTA	0.923	1.02	0.788	1.86	1.69	1.19	0.467	0.572
CCTATTAGTTGACCATAACGGCAACCGAAGCTCG	1.01	0.618	0.817	0.595	0.625	0.388	0.93	1.08
CATACAGGGTCAGATAGGCCAGAGTAGGGACGGC	2.99	4.18	4.16	1.83	3.75	2.81	0.777	1.47
ATCGAAAGGTCGTGAGGTGCGTATACAGAAAGGC	2.59	4.2	3.57	1.16	4.65	2.45	-0.17	1.59
TATACAGGGTCACAGGCCAGAGTACGAATGTCGA	3.83	5.96	5.41	2.61	6.79	3.92	1.94	2.51
CAAACTAGGTCGAAGGTCAAAGTCGAGCCAACCA	3.79	5.7	4.29	1.85	6.86	3.5	0.693	1.71
TAGCCTAGGTCATTCAGGGGCCAGGATAGAAAGC	3.18	6.27	4.6	1.8	2.86	3.57	0.667	1.6
AGTCAAAGTTCAGGACGATGTAACGTAAAGCACG	2.88	3.94	4.82	2.83	2.53	1.92	0.0967	1.75
ATACCCAGGTGATCGTGAGGTCGTTGATACTAAC	2	1.49	0.63	0.432	1.39	3.14	2.72	2.52
CCTCGGAGGACAGACGGTCAGAGCTGTCCGCTTT	0.948	0.15	1.12	-0.152	-0.87	-0.0863	-0.156	-0.276
CGAACTAGGTCATCCAGGACACTGAATACATTGA	3.19	4.13	4.86	2.38	3.13	4.19	3	3.09
GATACAGGGTCAGGTAGAGGCCAGAGTATGGAAA	3.48	6.43	4.46	0.77	4.13	3.18	0.846	1.25
ATCTCTAGGTAAAGATAGTTCAGAGAATGCAAAT	0.692	0.65	0.767	-0.136	0.482	0.724	0.0734	0.51
TCTCGGAGGACACGAAAGGTCAGAGCTCGACATC	4.73	4.97	5.83	0.844	3.97	3.52	1.08	0.918
AGAACGAGGGTAATGAGTTGATAGCACGGGTGGC	-0.134	0.312	0.371	0.405	0.5	-0.0331	-0.615	1.53
CAAACTAGGTCGCCGGAAGGTCAAAGTCCGCATG	4.43	6.47	4.32	1.22	4.39	3.68	1.44	2.39
TCTATTAGATGATTAGGGCAACCGAAACAGCGGA	0.19	0.609	0.575	1.02	0.432	0.35	-0.055	0.272
TCTGCTAGGTCAACGATGGGCAGCTAATCTGCTA	2.74	3.94	5.25	0.549	2.44	2.63	0.424	-0.398
AGAATGAGGTTATACGTAGATCTGGGAAGAAAGT	0.334	1.39	0.958	1.1	1.94	2.03	0.225	0.724
CAAACTAGGGCAAAGGTCAAAGTCGAGCCAACCA	4.68	7.57	6.04	2.02	8.18	3.87	0.591	2.25
CGTCCAAGGACAGCAGGTCAGTGAAAGCGACGTG	2.36	1.72	2.06	0.0474	0.679	2.46	0.788	-0.264
CTAACTAGGTCAAGGACAGTGAATCTCCGCACGC	3.16	3.64	4.21	1.34	2.64	3.08	2.01	0.398
ACAGACAGGTGATGATGGTAACTCAGGCTATCAT	0.184	0.343	0.369	-0.173	0.335	0.48	0.015	0.157
AATACAGGGTCACTAGGCCACAGTAGGTACGAAT	3.36	5.36	4.87	2.86	5.56	3.38	1.32	2.95
GCATGTAGGTAATACAAGGTGAAAGTCCGATTGT	0.748	0.359	0.236	-0.332	0.495	3.96	0.81	-0.301
AGAACGAGGGGAATGAGTTGATAGCACGGGTGGC	0.0648	0.0895	0.0667	0.224	0.437	0.0318	-0.151	0.812
GCTATTAGTTGAAAGGGCAAGCGAATGATTCTCG	1.71	1.06	1.04	0.747	1.06	0.545	-0.289	0.401
